# Most compounds without a hit are left out; they make up all but 7% or so of the library.
# a7 integrin act: integrin-mediated muscular dystrophy alleviation activation; alpha7betagal myoblasts, beta-gal FDG fluorescence, 48 h; 350,000 compounds, 0.064% hits; AID 624291; Potency, µM (series often up to 38.3 µM), for the others: at the top dose activation, most hits filed as activators;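 further: potency means the concentration at half of the fitted maximal effect; 100% = response of the positive control SU9516; nearly all actives have a fitted effect of over 60% in size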
#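 Alpha7betagal+/- myoblasts (passage 13) were plated 16-24 hr, then exposed to compounds (1:260 dilution of DMSO stock) for 48 hours at 37C. After MPER lysis, β-galactosidase reporter activity was read as FDG fluorescence (ex 480/em 540) after 30 minutes.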
# DRD3 agonist: D3 dopamine receptor (human) agonism; max activation, %; 410,000 compounds, 0.58% hits; P35462; D3R DiscoveRx beta-arrestin cells, luminescence, 90 min; in the data active means max activation above about 30%; further: 0% is about no effect
# Target sequence (P35462 whole entry, looked up): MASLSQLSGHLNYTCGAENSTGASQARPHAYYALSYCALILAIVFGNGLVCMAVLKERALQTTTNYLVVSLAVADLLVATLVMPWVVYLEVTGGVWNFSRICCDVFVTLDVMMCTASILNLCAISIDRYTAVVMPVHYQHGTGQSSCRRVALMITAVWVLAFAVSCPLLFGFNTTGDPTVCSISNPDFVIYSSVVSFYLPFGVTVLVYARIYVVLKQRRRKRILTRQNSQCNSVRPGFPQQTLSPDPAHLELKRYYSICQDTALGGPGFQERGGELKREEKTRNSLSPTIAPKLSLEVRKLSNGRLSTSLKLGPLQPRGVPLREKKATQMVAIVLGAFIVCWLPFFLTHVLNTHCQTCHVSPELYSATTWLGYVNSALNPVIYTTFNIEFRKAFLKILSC
#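 Agonist-mode cell screen: cells plated at 1500/well and incubated overnight at 37 °C, then exposed to library compounds for 90 min at 37 °C. Detection reagent was added for 30–60 min at room temperature, and luminescence was read.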
# IL1B secr inh: blocks inflammasome-driven IL-1 beta release | THP-1 LPS/ATP IL-1B secretion, AlphaLISA, 16 h; stronger effect = lower value | activity change, % at 57.5 µM | 360,000 compounds, 4.7% hits | AID 743279; in the data active means activity change below about -50%; inconclusive means mostly about -30% to -49%; further: on the % scale 0 is the no-effect control and ±100 the full control effect
#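 Secreted IL-1B measured by AlphaLISA bead assay after 16 h compound exposure of THP-1 cells; compounds (final up to 57.5 uM) added 1 h before LPS (250 ng/mL) and ATP (1.25 mM) stimulation; lower signal means less secretion.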
# ATXN2 expr inh: ATXN2 expression inhibition | HEK-293 ATXN2-luciferase reporter, luminescence, 24 h | Potency, µM (highest dose often 57 µM), without a hit: top-dose activity change, negative = inhibition, usual class: inhibitors | 360,000 compounds, 0.72% hits | AID 1745845; further: potency means the concentration at half of the fitted maximal effect; on the % scale 0 is the no-effect control and ±100 the full control effect; nearly all actives have a fitted effect of over 55% in size
#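 qHTS (up to 57 uM final) was run with 24 h compound exposure of reporter cells at 37 °C. Each well was multiplexed: SteadyGlo luminescence measured ATXN2-luciferase expression after a fluorogenic Gly-Phe-AFC viability readout (25 uM final).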
# ATXN viability: reduces viability in counter-screen for ATXN expression inhibitors | S2 cells (HEK-293 line with an ATXN2-luciferase reporter) viability, CellTiter-Fluor protease fluorescence, 24 h | Potency, µM (doses to about 56.7 µM), most hits filed as cytotoxic | 400,000 compounds, 0.49% hits; further: potency means the concentration at half of the fitted maximal effect; nearly all actives have a fitted effect of over 40% in size
# D3 antag: D3 dopamine receptor (human) antagonism. P35462. D3R cells, DiscoveRx beta-arrestin luminescence, antagonist mode; stronger effect = lower value. max response, negative = inhibition, %. 360,000 compounds, 2.5% hits. AID 652054; in the data active means max response below about -50%; inconclusive means no clear call, values can overlap the other calls; further: on the % scale 0 is the no-effect control and ±100 the full control effect
#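 Cells plated overnight at 1500 cells/well, then exposed to library compounds with dopamine controls for 90 minutes at 37 degrees C. DiscoveRx reagent added for 30–60 minutes at room temperature; luminescence read, quantitative HTS format.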
# * hit, by the source's call; i = inactive; ? = inconclusive; . = no result given; [ ] = dose if it differs, or a comment. Unless noted, the call rests on the fitted dose curve; in most records, active means well fitted curve in the direction sought with a large enough effect; inconclusive means small, poorly fitted or top-dose-only effect, or another doubt; inactive means no such curve, though single readings can be large; an effect the other way counts as inactive or inconclusive.
SMILES,a7 integrin act,DRD3 agonist,IL1B secr inh,ATXN2 expr inh,ATXN viability,D3 antag
Cc1cc(N=Nc2ccccc2C(=O)O)c(C)c(C)c1O,-11.7%,-11.6,41.6,-4.4%,12.6µM*,?
Cc1cccc(N2CCN(C(=O)c3cccc(N4CCCC4=O)c3)CC2)c1C,-10.6%,9.7,?,?,i,11.7
CC(C)(C)C(=O)N1CCN(c2ncnc3scc(-c4ccccc4)c23)CC1,18.3%,-1.9,-56.0*,-16.0%,i,0.7
CC1CCN(S(=O)(=O)c2ccc3c(c2)N(CC(=O)NCCCN2CCCC(C)C2)C(=O)CS3)CC1 (centres undefined),-18.1%,-15.4,-21.1,-6.2%,?,-20.2
COc1cc(C(=O)Nc2nc(-c3cccs3)cs2)cc(OC)c1OC,-11.6%,-7.0,-77.5*,?,?,5.7
O=C(Cc1ccc(F)cc1)Nc1nc(-c2ccc(F)cc2)cs1,2.3%,6.1,-16.6,-6.6%,i,23.1
C=C[C@H](CC(C)C)N(Cc1ccccc1)S(=O)(=O)N(Cc1ccccc1)[C@@H](C=C)CC(C)C,8.5%,-14.5,11.9,1.3%,i,-7.9
Cc1ccc(C(=O)n2c(N)nc3ccccc32)cc1,5.4%,4.9,-1.6,2.82µM*,i,20.4
CCC(CC)C(=O)Nc1nnc(SCc2cc(=O)n3cccc(C)c3n2)s1,.,62.4*,.,.,.,.
Cc1nc(-c2ccc(Cl)cc2)sc1C1(C)CC(c2ccccc2Br)=NO1 (centres undefined),7.1%,57.4*,4.7,15.7%,i,28.2
CC1(NS(=O)(=O)c2ccc(Cl)s2)CCS(=O)(=O)C1 (centres undefined),26.4%,-2.7,-6.8,5.5%,i,0.4
CCN1CCN(c2ccc(NC(=O)c3ccc(Cl)c(N4CCCC4=O)c3)cc2)CC1,-38.0%,3.6,2.2,9.9%,i,9.9
Cc1ccc(C(=O)c2cc([N+](=O)[O-])ccc2N2CC(C)OC(C)C2)cc1 (centres undefined),-45.1%,-7.2,33.2,.,?,?
COCCNc1oc(-c2ccc(OC)cc2)nc1C#N,.,-5.4,.,29.2%,i,.
COc1ccc(/C=C2\CCCCC2=O)cc1,-59.5%,-3.3,-4.2,4.4%,i,-7.3
COc1cc2cnc(-c3ccccc3)c(-c3ccc([N+](=O)[O-])cc3)c2cc1OC,8.1%,-9.4,-9.7,2.1%,i,-0.6
CC(=O)c1cc(NC(=O)c2ccc(Cl)cc2)c(=O)oc1/C=C/N(C)C,4.6%,-3.6,6.9,0.9%,i,-71.8*
COc1ccc(S(=O)(=O)N2CCC(C(=O)N3CCc4ccccc4C3)CC2)cc1,3.2%,-5.2,-24.6,0.5%,i,-9.2
CCc1noc(C)c1C(=O)NCCN1C(=O)S/C(=C\c2ccc(OC)cc2)C1=O,-10.7%,22.0,-22.6,34.3%,?,6.1
C#CCCCCCCC#CCN(C)C,-17.4%,-15.3,3.2,6.4%,i,-58.1*
Cc1ccc(NC(=O)Cc2ccc(-c3ccccc3)cc2)nc1,28.9%,-13.8,-60.3*,?,i,-11.6
CC(c1ccccc1)N1C(=O)c2ccc(C(=O)Nc3ccc(Br)cc3C(=O)O)cc2C1=O (centres undefined),-15.6%,15.4,13.9,-4.2%,i,43.3
COc1cc(F)ccc1-c1cc(C(=O)Nc2ccc(NC(C)=O)cc2)[nH]n1,.,4.0,-18.3,1.6%,i,29.8
O=C(COc1ccc(Br)cc1CO)Nc1ccc(S(=O)(=O)N2CCCC2)cc1,25.0%,1.8,-57.3*,?,i,-10.5
Cc1ccc(C(=O)Oc2coc(CSc3nnc(NC(=O)c4cccs4)s3)cc2=O)cc1,9.0%,-3.2,9.8,-3.0%,i,7.2
SMILES,a7 integrin act,DRD3 agonist,IL1B secr inh,ATXN2 expr inh,ATXN viability,D3 antag
CC(C)(C)NC(=O)NC(=O)COC(=O)Cc1c(Cl)cccc1Cl,?,-11.5,-54.2*,-2.7%,i,-7.2
O=C(CCN1CCOCC1)Nc1cc(C(=O)Nc2ccc(Cl)cc2)ccc1N1CC2CC(C1)c1cccc(=O)n1C2 (centres undefined),-30.6%,4.7,-63.1*,-15.2%,i,-3.5
Cc1ccc(C)c(N2CCN(CC(=O)Nc3ccc4[nH]c(=O)[nH]c4c3)CC2)c1,-12.0%,2.5,-4.6,-8.7%,i,17.8
Cc1cc(SCC#N)n2nc(C)c(-c3ccccc3)c2n1,-51.0%,-1.4,-59.6*,3.5%,i,-16.5
O=C(CCN1C(=O)COc2ccccc21)NCCN1CCN(c2cccc(Cl)c2)CC1,-44.2%,-30.9,?,?,i,-68.8*
COCCn1c(C)cc(C(=O)CSc2nc(C)nc3sc4c(c23)CCC4)c1C,-10.7%,54.4*,22.1,-17.1%,i,40.0
CC(=O)Oc1ccc(C(=O)Nc2cccc(C(=O)Nc3ccccc3C(=O)O)c2)cc1,-11.0%,2.3,16.9,-7.8%,i,19.3
O=C(NCc1ccc2c(c1)OCO2)c1cc(S(=O)(=O)N2CCCCC2)ccc1F,18.5%,-5.1,0.0,-4.3%,i,-15.1
COC(=O)CSc1ncnc2scc(-c3ccccc3)c12,4.7%,3.9,1.6,10.2%,i,14.3
CC(C)CCN(C(=O)Cc1ccc(Cl)c(Cl)c1)c1c(N)n(Cc2ccccc2)c(=O)[nH]c1=O,1.2%,-13.5,?,?,?,-72.2*
Oc1ccc(C[C@H]2CNC(=S)N2CC2CCCN2C[C@H](Cc2ccccc2)N2C[C@H](Cc3ccc(O)cc3)N(CC3CCCCCC3)C2=S)cc1 (some centres undefined),-41.4%,-21.5,?,?,?,10.7
Nc1ncnc2c1ncn2[C@@H]1O[C@H](CNS(=O)(=O)c2cc3ccccc3s2)[C@@H](O)[C@H]1O,10.4%,8.5,20.6,0.2%,i,10.3
COc1ccc(Cl)cc1NC(=O)CN1C(=O)NC(Cc2c[nH]c3ccccc23)C1=O (centres undefined),7.6%,4.3,-56.5*,2.3%,i,9.4
COc1cc(/C=C(\C#N)C(=O)NC2CCCCC2C)ccc1OS(=O)(=O)c1ccc(C)cc1 (centres undefined),-8.2%,-1.7,-102.8*,-11.7%,i,-0.6
O=C(COc1ccc2c3c(c(=O)oc2c1)CCC3)NCc1ccncc1,2.3%,-0.6,?,-3.5%,i,4.9
O=C(COc1ncnc2cc([N+](=O)[O-])ccc12)N(CCc1ccccc1)Cc1ccccc1,-16.4%,20.7,-10.2,-2.4%,i,47.0
CC(C)CCNC(=O)C(c1ccc(O)cc1)N(Cc1cccs1)C(=O)C1COc2ccccc2O1 (centres undefined),-31.2%,2.7,-73.2*,-15.7%,?,23.5
CCSC(C)CC1CC(=O)CC(=O)C1 (centres undefined),10.5%,9.5,16.9,-9.8%,i,24.3
C=C(C)COc1ccc(-c2n[nH]c(C)c2-c2ccc(OC)cc2)c(O)c1,-52.8%,8.2,-51.1*,?,?,15.6
Cc1ccc(CNC(=O)c2cnn3c(C)c(Cc4c(F)cccc4Cl)c(C)nc23)cc1,.,-11.0,.,-25.6%,?,.

# Screening results deposited in PubChem BioAssay by National Center for Advancing Translational Sciences (NCATS).
